For the test, the system named is HL-60(TB) leukemia. Put plainly: NCI-60 one-dose screen, 48 h (100 = growth as untreated, 0 = no growth, -100 = all killed). The note with it: 10 µM unless noted.

Compounds without any hit were thinned out: in the full panel of roughly 83,000, 20% have a hit.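 Method: cells in 96-well plates; compound added at one concentration; 48 h incubation; percent growth measured; values under 10 scored active.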 Active and inactive are the calls of the source.

For `Nc1nc(N)c(N=Nc2ccccc2)c(-c2ccccc2)n1`, the growth is 71.4% (inactive). As for `CCn1c(SCC(=O)Nc2cc(C(F)(F)F)ccc2Cl)nc2ccccc2c1=O`, the growth was 19.3% (inactive). Turning to `Cc1ccc(C(=O)c2ccc(CC(=O)NN3C(=O)c4ccccc4C3=O)n2C)cc1`, the growth was 100% (inactive).

Turning to `CCCCCCCCCCNC(=O)CI`, the growth is 19.3% (inactive). With `Cc1c(O)cc(-c2cnc(Nc3ccccc3)s2)c(O)c1C`, the growth was 101% (inactive). As for `COc1cc2c(c(OC)c1OC)CCc1cnoc1-2`, the growth was 114% (inactive). With `O=C(Nc1ccc(F)c(Cl)c1)c1n[nH]c(=O)c2ccccc12`, the growth is 86.2% (inactive). On to `COc1ccc(/C=C2\N=C3Sc4cc(Cl)ccc4C(=O)N3C2=O)cc1`, for which the growth was 92.4% (inactive).

As to `CC(C)OC(=O)[C@H](C)N[P@@](=O)(OC[C@@]1(C)O[C@@H](n2cc(F)c(N)nc2=O)C[C@@H]1O[P@](=O)(N[C@@H](C)C(=O)OC(C)C)Oc1ccccc1)Oc1ccccc1`, the growth was 95.5% (inactive).

Take `CCN(CC)C(CC(=O)c1ccccc1)C(=O)c1ccccc1` (stereo not given): the growth is 63.5% (inactive). In the case of `O=C(O)c1cccc2c1-c1ccccc1C2=O` it was 106% (inactive).

For `O=C(Cc1cccc2ccccc12)N/N=C/c1ccc2c(c1)CCC2`, the growth is 68.3% (inactive). Turning to `COC(=O)CCCCCCCCC1(C)C=CC(C(C)O)=CC1` (stereo not given), the growth is 99.4% (inactive). Take `COc1ccc(Cl)cc1Nc1nc(C(F)(F)F)ccc1C(=O)N/N=C/c1ccc(N(C)C)cc1`: the growth was 85.4% (inactive). As for `Oc1ccc(CNNc2ccnc3c(O)cccc23)c2cccnc12`, the growth is -7.85% (active).

(Values after PubChem BioAssay (NCI).)
